{
  "source": "PubChem BioAssay (NCATS)",
  "note": "Records with an inconclusive call do not appear. A call without a number means that no potency is given here. The source made the active and inactive calls. Calls come from the whole dose curve; as a rule, active = well fitted inhibition curve with a large enough effect; inconclusive = small, poorly fitted or top-dose-only effect; inactive = flat fitted curve, though single readings scatter.",
  "data": [
    {"target": "Calcium and integrin-binding protein 1 (Homo sapiens) (UniProt Q99828)", "sequence (Q99828 whole entry, looked up)": "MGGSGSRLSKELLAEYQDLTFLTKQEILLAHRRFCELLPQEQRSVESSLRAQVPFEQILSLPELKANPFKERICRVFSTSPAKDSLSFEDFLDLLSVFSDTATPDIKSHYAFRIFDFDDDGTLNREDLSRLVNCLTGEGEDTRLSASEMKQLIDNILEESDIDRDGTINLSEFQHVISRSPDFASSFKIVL", "experiment": "Primary qHTS for Identification of Calcium Integrin Binding Protein 1 (CIB1) Competitor (AID 1508620);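 note: GST tagged CIB1 binding a fluorescein labelled alphaIIb integrin peptide tracer; top concentration of the series differs between compounds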", "conditions": "CIB1-GST / FITC-alphaIIb peptide fluorescence polarization; series mostly up to 114 µM", "how_it_was_run": "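Fluorescence polarization competition: CIB1-GST (1 uM final) preincubated with compound 15 min at room temperature, then FITC-labeled alphaIIb peptide (100 nM final) added for another 15 min. Polarization read at Ex 480/Em 540.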", "values": [
      {"smiles": "O=C1CN(S(=O)(=O)c2ccc3c(c2)OCCO3)CCN1S(=O)(=O)c1c(F)cccc1F", "Potency": "inactive"},
      {"smiles": "N#Cc1ccc(S(=O)(=O)N2CCN(S(=O)(=O)c3ccc4c(c3)OCCO4)CC2)cc1", "Potency": "inactive"},
      {"smiles": "N#Cc1ccc(CSc2nc3ncc(Br)cc3[nH]2)cc1", "Potency": "inactive"},
      {"smiles": "Cc1cc(C=CC#N)cc(C)c1Nc1nc(Nc2ccc3scnc3c2)c2[nH]cnc2n1", "Potency": "inactive"},
      {"smiles": "Cc1cccc(CNc2ccnc(-c3cccc4ccccc34)n2)c1", "Potency": "inactive"},
      {"smiles": "COc1ccc(C2N=C(Nc3nc4ccccc4o3)NC3=C2C(=O)CCC3)cc1", "note": "(centres undefined)", "Potency": "inactive"},
      {"smiles": "O=C1CCc2cc(S(=O)(=O)Nc3cccnc3)ccc2N1", "Potency": "inactive"},
      {"smiles": "CC(C)(C)OC(=O)NCCOCCOCCOCCn1ncc2c1CCCC2NC(=O)c1ccccn1", "note": "(centres undefined)", "Potency": "inactive"},
      {"smiles": "COc1ccc(C2Nc3ccccc3C(=O)N2Cc2ccc(C(F)(F)F)cc2)cc1COc1ccc(NC(C)=O)cc1", "note": "(centres undefined)", "Potency": "inactive"},
      {"smiles": "Cc1ccc(Cl)cc1NS(=O)(=O)c1cc2c(cc1Cl)CCC(=O)N2", "Potency": "inactive"},
      {"smiles": "COc1ccc(C(=O)N(Cc2ccccc2)Cc2cccs2)c(O)c1", "Potency": "inactive"},
      {"smiles": "COc1ccc(C2=Nn3c(nnc3-c3ccccc3Cl)SC2)cc1OC1CCOC1", "note": "(centres undefined)", "Potency": "inactive"},
      {"smiles": "Cc1cc(C)n2ncc(C(=O)Nc3ccccc3C)c2n1", "Potency": "inactive"},
      {"smiles": "Cc1ccc(-c2nc3ccccc3s2)cc1NC(=O)c1ccc(-c2cccc(Cl)c2)o1", "Potency": "inactive"},
      {"smiles": "O=S(=O)(Nc1ccc2ccccc2c1)c1ccc(NCc2cccc(Cl)c2O)cc1", "Potency": "inactive"},
      {"smiles": "O=C(CN(Cc1cccc2ccccc12)C1CC1)Nc1ccc(N2CCOCC2)cc1", "Potency": "inactive"},
      {"smiles": "O=S(=O)(c1ccc2c(c1)OCCO2)N1CCN(S(=O)(=O)c2ccc(Cl)cc2F)CC1", "Potency": "inactive"},
      {"smiles": "Cc1cc2[nH]c3c(=O)n(Cc4ccccc4F)ncc3c2s1", "Potency": "inactive"},
      {"smiles": "Cc1ccc(OCCn2c(CCNC(=O)Cc3cccc4ccccc34)nc3ccccc32)cc1", "Potency": "inactive"},
      {"smiles": "O=C1CCCC2=C1C(c1[nH]ncc1Cl)N=C(Nc1ccccc1)N2", "note": "(centres undefined)", "Potency": "inactive"},
      {"smiles": "O=C(Nc1ncc(Cc2ccc(C(F)(F)F)cc2)s1)c1cnc(-c2ccccc2)[nH]1", "Potency": "inactive"},
      {"smiles": "CN1CCN(Nc2nn3c(=O)c4ccccc4nc3s2)CC1", "Potency": "inactive"},
      {"smiles": "Fc1cc(Nc2nc(-c3ccncc3)nc3ccccc23)ccc1-c1cccc(OC(F)(F)F)c1", "Potency": "inactive"},
      {"smiles": "Cc1cc(-c2nnc3n2CCCCC3)c(C)n1-c1ccc(Cl)c(Cl)c1", "Potency": "inactive"},
      {"smiles": "COc1ccc(N2C[C@]34C=C[C@H](O3)C(C(=O)O)C4C2=O)cc1OC", "note": "(some centres undefined)", "Potency": "inactive"},
      {"smiles": "CC(=O)NC(c1ccco1)c1cc(Cl)c2ccc(N3CCCCC3)nc2c1O", "note": "(centres undefined)", "Potency": "inactive"},
      {"smiles": "COc1cccc(S(=O)(=O)N2CCN(S(=O)(=O)c3ccc4c(c3)OCCO4)CC2)c1", "Potency": "inactive"},
      {"smiles": "COc1cccc(C2c3c(ncn(-c4cccc(Br)c4)c3=N)Oc3ccc4ccccc4c32)c1", "note": "(centres undefined)", "Potency": "inactive"},
      {"smiles": "COc1ccc(-c2ccc(Nc3nc(-c4ccncc4)nc4ccccc34)cc2F)cc1F", "Potency": "inactive"},
      {"smiles": "CC(=O)Nc1sc2c(c1-c1ccc3scnc3c1)CCNC2", "Potency": "inactive"},
      {"smiles": "O=C1CCCC2=C1C(c1[nH]ncc1Cl)N=C(Nc1nc3cc(Cl)ccc3o1)N2", "note": "(centres undefined)", "Potency": "inactive"},
      {"smiles": "CS(=O)(=O)c1ccc(-c2csc(N3CCC(C(N)=O)CC3)n2)cc1", "Potency": "inactive"},
      {"smiles": "O=C1Nc2ccccc2/C1=C\\c1ccc(O)cc1", "Potency": "inactive"},
      {"smiles": "Cc1occc1-c1ccc2ncnc(NCc3ncc[nH]3)c2c1", "Potency": "inactive"},
      {"smiles": "CC(C)c1ccccc1-c1ncc(F)c(NC(C)(C)c2ccc(-c3cccnc3)cc2)n1", "Potency": "inactive"},
      {"smiles": "O=C(CN1C(=O)N/C(=C\\c2cn(-c3cccc(C(=O)O)c3)cn2)C1=O)Nc1ccccc1Cl", "Potency": "inactive"},
      {"smiles": "Cn1nnnc1Sc1ncnc2scc(Br)c12", "Potency": "inactive"},
      {"smiles": "Oc1c(CNc2ccccc2)cc(COCc2ccccc2)c2cccnc12", "Potency": "inactive"},
      {"smiles": "CCOC(=O)c1ccc(-n2cnc3cc(C(=O)N4CCCCC4)ccc32)cc1", "Potency": "inactive"}
    ]}
  ]
}
